# Test results from PubChem BioAssay (NCATS).
# Records with an inconclusive call do not appear. A number with no mark means an inactive call. Active and inactive are the calls of the source. The call rests on the fitted dose curve; in most records, active means well fitted inhibition curve with a large enough effect; inconclusive means small, poorly fitted or top-dose-only effect; inactive means flat fitted curve, though single readings scatter. Where a SMILES comes first, the peptide text is derived from it. [ ]: non-standard residue; d: D form. dPhe(4-Cl) = N[C@H](Cc1ccc(Cl)cc1)C(=O)O; d2Nal = N[C@H](Cc1ccc2ccccc2c1)C(=O)O; dCit = NC(=O)NCCC[C@@H](N)C(=O)O; d3Pal = N[C@H](Cc1cccnc1)C(=O)O
# Tested on: CRL-7250
# Test: Cytotoxic Profiling of Annotated Libraries Using Quantitative High-Throughput Screening (AID 1296008); further: nearly all actives have a fitted effect of over 60% in size
# Conditions: Five cell lines viability, CellTiter-Glo ATP luminescence, 48-72 h; max response: active compounds read low
# Summary of the method: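 Cytotoxicity was measured as CellTiter-Glo ATP luminescence, read after 10 min at room temperature. Compound treatment of the cells lasted 48 or 72 hr at 37 degrees Celsius in a qHTS format.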
# On the % scale 0 is the no-effect control and ±100 the full control effect; potency means the concentration at half of the fitted maximal effect.
Structure (SMILES),max response,outcome,Potency
C=C1C(O)C[C@@H]2C(C(=O)O)=CO[C@@H](O[C@@H]3O[C@H](CO)[C@@H](O)[C@H](O)[C@H]3OC(=O)c3ccc(O)cc3)[C@H]12 (stereo partly specified),-1.69%,,
CC(C)S(=O)(=O)N[C@H]1CCOC[C@@H]1c1ccc(-c2ccc(C#N)s2)cc1,,inactive,
C=CC1C(OC2OC(CO)C(O)C(O)C2O)OC=C2C(=O)N3C(C(=O)O)Cc4c([nH]c5ccccc45)C3CC21 (stereo unspecified),,inactive,
COc1ccc2[nH]c3c(-c4cccc5ccccc45)nccc3c2c1,,,1160 nM (active)
C=C(C)C1CCC2(C(=O)O)CCC3(C(=O)O)C(CCC4C5(C)CCC(O)C(C)(C(=O)O)C5CCC43C)C12 (stereo unspecified),,inactive,
C=C1C(=O)OC2CC3(C)C(CC12)C(C)=CC(O)C3OC(C)=O (stereo unspecified),-3.42%,,
CC1=CC(=O)CC2C1(O)CCC(C)C21CC(c2ccoc2)OC1=O (stereo unspecified),-9.3%,,
CC(C)CC1NC(=O)C2CC3(O)c4ccccc4NC3N2C1=O (stereo unspecified),-2.34%,,
O=C(O[C@H]1[C@@H]2C[C@@H]3OC[C@](O)([C@@H]1Cl)[C@H]2C(O[C@@H]1O[C@H](CO)[C@@H](O)[C@H](O)[C@H]1O)O3)c1ccc(O)c(O)c1 (stereo partly specified),-7.93%,,
Cc1ccc(F)cc1C(=O)Nc1ccc(C(=O)N2Cc3cccn3Cc3ccccc32)c(Cl)c1,-11.2%,,
C[C@@H]1O[C@@H](O[C@H]2[C@H](O)[C@@H](O[C@@H]3O[C@H](CO)[C@@H](O)[C@H](O[C@@H]4O[C@H](CO)[C@@H](O)[C@H](O)[C@H]4O)[C@H]3O)[C@H](O[C@H]3CC[C@@]4(C)C(=CC[C@@H]5C4CC[C@@]4(C)C5C[C@@H]5OC6(CC[C@@](C)(CO[C@@H]7O[C@H](CO)[C@@H](O)[C@H](O)[C@H]7O)O6)[C@@H](C)[C@@H]54)C3)O[C@@H]2CO)[C@H](O)[C@H](O)[C@H]1O (stereo partly specified),-2.4%,,
NC(=O)Nc1cc(-c2cccc(F)c2)sc1C(=O)NC1CCCNC1 (stereo unspecified),-112%,,
COC(=O)C[C@H]1C(C)(C)[C@H](OC(C)=O)C2CC3=C4CC(=O)O[C@@H](c5ccoc5)[C@]4(C)CCC3[C@@]1(C)C2=O (stereo partly specified),3.53%,,
O=C1CCC(=O)N(O)CCCCCNC(=O)CCC(=O)N(O)CCOCCNC(=O)CCC(=O)N(O)CCCCCN1,-5.63%,,
C[C@H]1O[C@@H](O[C@H]2CC[C@@]3(C)C(CC[C@]4(C)C3CC=C3C5CC(C)(C)CC[C@]5(C(=O)O)CC[C@]34C(=O)O)C2(C)C)[C@H](O)[C@@H](O)[C@@H]1O (stereo partly specified),,inactive,
CC(C)=CCC[C@](C)(O[C@@H]1O[C@H](CO)[C@@H](O)[C@H](O)[C@H]1O)[C@H]1CC[C@]2(C)[C@@H]1[C@H](O)CC1[C@@]3(C)CC[C@H](O)C(C)(C)C3[C@@H](O[C@@H]3O[C@H](CO)[C@@H](O)[C@H](O)[C@H]3O)C[C@]12C (stereo partly specified),-0.753%,,

Structure (SMILES),max response,outcome,Potency
CC1=C(COC2OC(CO)C(O)C(O)C2O)C(C(CO)C(=O)O)CC1 (stereo unspecified),2.58%,,
COC(=O)c1ccnc(-c2cc(C(=O)NCCc3ccccc3)ccn2)c1,-12.7%,,
CC1(C)CC[C@]2(C(=O)O[C@@H]3O[C@H](CO)[C@@H](O)[C@H](O)[C@H]3O)CC[C@]3(C)C(=CCC4[C@@]5(C)CC[C@H](O[C@@H]6O[C@H](C(=O)O)[C@@H](O)[C@H](O)[C@H]6O)[C@@](C)(CO)C5CC[C@]43C)C2C1 (stereo partly specified),1.86%,,
C/C=C(\C)C(=O)OCC1OC(OC2OC(COC(=O)/C(C)=C/C)C(OC3OC(CO)C(OC(=O)/C(C)=C/C)C(OC(=O)/C(C)=C/C)C3O)C(O)C2O)C(O)C(O)C1OC1OC(CO)C(OC(=O)/C(C)=C/C)C(OC(=O)/C(C)=C/C)C1O (stereo unspecified),-8.02%,,
CC1(C)CC[C@]2(CO[C@@H]3O[C@H](CO)[C@@H](O)[C@H](O)[C@H]3O)[C@@H](O)C[C@]3(C)C(=CCC4[C@@]5(C)CC[C@H](O[C@@H]6O[C@H](CO[C@@H]7O[C@H](CO[C@@H]8OC[C@@H](O)[C@H](O)[C@H]8O)[C@@H](O)[C@H](O)[C@H]7O)[C@@H](O)[C@H](O)[C@H]6O)C(C)(C)C5CC[C@]43C)[C@@H]2C1 (stereo partly specified),-5.37%,,
CCOC(=O)C(CCc1ccccc1)NC1CSC(c2cccs2)CN(CC(=O)O)C1=O (stereo unspecified),2.02%,,
C=C1CCC2C(C)(C(=O)O)CCCC2(C)C1CC/C(=C\CO)CO (stereo unspecified),0.544%,,
CC(C)C(C(=O)N(C)C(C)C(N)=O)N(C)C(=O)C1CCCN1C(=O)/C=C/C=C/C(O)C(C)O (stereo unspecified),,inactive,
C=C1CCC[C@]2(C)CC[C@@H](C(=C)C(=O)O)[C@H](O)[C@@H]12,-0.497%,,
O=C1CSc2ccccc2N1Cc1cccc(C(F)(F)F)c1,-9.14%,,
CC[C@H]1OC(=O)[C@H](C)[C@@H](O[C@H]2C[C@@](C)(OC)[C@@H](O)[C@H](C)O2)[C@H](C)[C@@H](O[C@@H]2O[C@H](C)C[C@H](N(C)C)[C@H]2O)[C@](C)(O)C[C@@H](C)C(=O)[C@H](C)[C@H]2OC(=O)O[C@@]21C,0.0016%,,
C[C@@H]1O[C@@H](O[C@H]2[C@H](O[C@H]3CC[C@@]4(C)C(CC[C@]5(C)C4CC=C4[C@@H]6CC(C)(C)CC[C@]6(C(=O)O[C@@H]6OC[C@H](O)[C@H](O)[C@H]6O[C@@H]6O[C@@H](C)[C@H](O[C@@H]7O[C@H](CO)[C@@H](O)[C@H](O)[C@H]7O)[C@H](O)[C@H]6O)[C@H](O)C[C@]45C)C3(C)C)O[C@H](CO)[C@@H](O[C@@H]3OC[C@@H](O)[C@H](O)[C@H]3O)[C@@H]2O)[C@H](O)[C@H](O)[C@H]1O (stereo partly specified),,inactive,
CC(=O)N[C@H](Cc1ccc2ccccc2c1)C(=O)N[C@H](Cc1ccc(Cl)cc1)C(=O)N[C@H](Cc1cccnc1)C(=O)N[C@@H](CO)C(=O)N[C@@H](Cc1ccc(O)cc1)C(=O)N[C@H](CCCNC(N)=O)C(=O)N[C@@H](CC(C)C)C(=O)N[C@@H](CCCN=C(N)N)C(=O)N1CCC[C@H]1C(=O)N[C@H](C)C(N)=O (Ac-[d2Nal][dPhe(4-Cl)][d3Pal]SY[dCit]LRP[dA]-NH2),-7.92%,,
Cc1ccc([N+](=O)[O-])cc1S(=O)(=O)N(C)/N=C/c1cnc2ccc(Br)cn12,,,82 nM (active)
CC(=O)NC1=NN(C(C)=O)C(C)(c2ccccc2)S1 (stereo unspecified),-15.8%,,
